Screening results (PubChem)
Shown are actives, neighbours in structure and some others; about 7.3% of the full set was active somewhere.
Rab9 prom act: activators of Rab9 promoter; Huh7 Rab9 promoter-luciferase reporter, luminescence, 24 h; 320,000 tested, 2.8% active; Potency, µM (doses to about 9.22 µM), most hits filed as activators; AID 485297; further: nearly all actives have a fitted effect of over 60% in size
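Quantitative HTS format; Huh7 Rab9-luciferase reporter cells (1500/well) receive compound 2 h post-plating, incubate 24 h at 37 °C, then get luciferase reagent for 10 min before luminescence reading.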
FLuc modulator: firefly luciferase modulation, counter-screen for miR-21 project; P08659; purified FLuc, Km substrates, luminescence inhibition; Potency, µM (top dose mostly 57.5 µM), hits mostly inhibitors; 360,000 tested, 6.9% active; AID 588342; further: nearly all actives have a fitted effect of over 55% in size
Target sequence (P08659 whole entry, looked up): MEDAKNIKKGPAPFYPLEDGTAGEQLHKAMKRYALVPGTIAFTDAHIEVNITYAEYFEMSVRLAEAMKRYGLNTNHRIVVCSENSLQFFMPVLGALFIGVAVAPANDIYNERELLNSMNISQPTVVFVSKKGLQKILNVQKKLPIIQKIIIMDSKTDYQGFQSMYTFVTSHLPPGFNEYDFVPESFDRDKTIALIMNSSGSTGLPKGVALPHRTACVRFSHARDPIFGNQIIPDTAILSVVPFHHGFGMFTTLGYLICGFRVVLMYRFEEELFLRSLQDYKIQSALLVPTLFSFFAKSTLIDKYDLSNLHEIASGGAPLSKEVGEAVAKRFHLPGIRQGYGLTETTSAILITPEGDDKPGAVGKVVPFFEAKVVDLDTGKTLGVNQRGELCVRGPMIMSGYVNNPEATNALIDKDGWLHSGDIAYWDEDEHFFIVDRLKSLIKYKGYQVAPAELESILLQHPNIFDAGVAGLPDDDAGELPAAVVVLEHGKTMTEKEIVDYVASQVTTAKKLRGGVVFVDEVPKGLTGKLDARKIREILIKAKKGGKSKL
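Purified P. pyralis luciferase, 10 nM final, with Km-level 10 uM D-luciferin and 10 uM ATP in 50 mM Tris acetate pH 7.5, 10 mM Mg acetate, 0.01% Tween-20, 0.05% BSA; 6-point qHTS titration about 60 µM downward; luminescence read.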
NPC1 prom act: NPC1 promoter activation; Huh7 NPC1 promoter luciferase reporter, 24 h; Potency, µM (highest dose often 9.22 µM), usual class: activators; 320,000 tested, 2.4% active; AID 485313; further: nearly all actives have a fitted effect of over 60% in size
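Stably transfected Huh7 (NPC1 promoter→luciferase), 1500 cells/well in Opti-MEM + 10% FBS, 2 h settle, then compound 24 h at 37 °C. Luminescence after 10 min with Amplite reagent.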
SMN2 splice enh: increases expression of the SMN2 splice variant; HEK293 SMN2-luciferase splicing reporter, luminescence, 30-36 h; Potency, µM (highest dose often 46.1 µM), hits mostly activators; 210,000 tested, 2.8% active; AID 1458; further: nearly all actives have a fitted effect of over 55% in size
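HEK293 cells carry an SMN2 […]–luciferase reporter in which exon 7 inclusion puts luciferase in frame. Cells were plated 10-12 h before compound addition, then incubated 30-36 h at 37C. ONE-Glo luminescence was read; sodium butyrate at 4.5 mM final served as control.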
Luc counter: Kinase-Glo luciferase inhibition (counter-screen). AID 1379. Q27757. 200,000 tested, 0.28% active. Kinase-Glo luciferase, ATP luminescence, 8 min. Potency, µM (titrated, usually from 38.3 µM), actives largely listed as inhibitors; further: nearly all actives have a fitted effect of over 60% in size
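Luminescence was the read-out, taken after 8-minute incubation at ambient temperature. Luciferase turned over luciferin with 10 uM ATP in imidazole pH 7.2 buffer containing KCl, MgCl2, Tween 20 and BSA.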
ELG1 genotox: genotoxicity induction in ELG1-luciferase HEK293T cells; Potency, µM (series often up to 46 µM), usual class: activators; 330,000 tested, 1.3% active; HEK293T ELG1-luciferase reporter, luminescence, 16 h; further: nearly all actives have a fitted effect of over 60% in size
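Cells (2,000/well) expressing the ELG1-luciferase fusion are dosed by pin tool and kept 16 hr at 37 °C, 5% CO2. Signal comes from ONE-Glo luciferase reagent after 30 min at room temperature.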
Large screens that a line does not name were inactive. The call rests on the fitted dose curve; in most records, active means well fitted curve in the direction sought with a large enough effect; inconclusive means small, poorly fitted or top-dose-only effect, or another doubt; inactive means no such curve, though single readings can be large; an effect the other way counts as inactive or inconclusive.

O=C1NC(=O)/C(=C/c2ccco2)N1	none (no result: SMN2 splice enh, Luc counter)
CC(=O)N1CCc2cc(Br)cc(S(=O)(=O)N3CCN(c4cccc(C)c4)C(C)C3)c21 (stereo not given)	none (no result: Rab9 prom act, NPC1 prom act, Luc counter, ELG1 genotox)
CCc1ccc(OCC(=O)Nc2ccncc2)c(Br)c1	FLuc modulator 3.38µM, ELG1 genotox inconclusive (no result: SMN2 splice enh, Luc counter)
CCc1ccc(NC(=O)CCC(=O)c2ccccc2)cc1	FLuc modulator 13µM (no result: SMN2 splice enh, Luc counter)
CCc1cc(C(=O)Cc2nc3ccccc3s2)c(O)cc1OCC(=O)O	FLuc modulator 21.3µM (no result: SMN2 splice enh, Luc counter)
O=c1[nH][nH]cc1C=Nc1ccc(Cl)cc1Cl	FLuc modulator 7.6µM
CCOC(=O)C1=C(c2ccccc2)NC(N)=NC1c1ccc(OCc2ccc(Cl)cc2)c(OC)c1 (stereo not given)	FLuc modulator 13µM (no result: SMN2 splice enh, Luc counter)
O=C(Cn1nc(Cc2cccnc2)c2ccccc2c1=O)Nc1cccc(C(F)(F)F)c1	none (no result: Rab9 prom act, NPC1 prom act, Luc counter, ELG1 genotox)
Cc1[nH]c2ccccc2c1/C=N\NC(=O)CNc1ccc2c(c1)OCO2	FLuc modulator 11µM
Cn1ccc(C(=O)N/N=C/c2cccnc2)n1	none (no result: SMN2 splice enh, Luc counter)
Cc1cc(Cl)ccc1OCC(=O)NNC(=O)c1ccco1	FLuc modulator 9.5µM, ELG1 genotox inconclusive (no result: SMN2 splice enh, Luc counter)
c1ccc(OCCCc2nc(-c3ccncc3)no2)cc1	none
COc1ccc(/C=C\c2onc(C)c2S(=O)(=O)N2CCC(C(=O)Nc3cccc(OC)c3)CC2)cc1	none (no result: Rab9 prom act, NPC1 prom act, Luc counter, ELG1 genotox)
COc1ccc(/C=N/NC(=O)c2[nH]ncc2Br)c(OC)c1	FLuc modulator 2.39µM, ELG1 genotox 25.9µM
Cc1ccnc(NC(=O)c2cccc(NC(=O)Cc3ccccc3)c2)c1	FLuc modulator inconclusive (no result: SMN2 splice enh)
CCOc1ccc(C(=S)N2CCCC2)cc1OC	none
CCCCOc1ncnc2c1[nH]c1ccc(F)cc12	FLuc modulator 2.7µM
O=C(Cn1ncc2c3ccccc3n(Cc3cccc(Cl)c3)c2c1=O)NCCCN1CCCCC1	none (no result: Rab9 prom act, NPC1 prom act, Luc counter, ELG1 genotox)
O=C(N/N=C/c1ccc(-c2ccc(Cl)c(C(=O)O)c2)o1)c1cc2c(ccc3ccccc32)o1	FLuc modulator 21µM (no result: SMN2 splice enh, Luc counter)
O=Cc1cc(N=Nc2ccccc2Cl)ccc1O	Rab9 prom act 2.24µM, FLuc modulator 19µM, NPC1 prom act 2.51µM (no result: SMN2 splice enh)
C/C(=N\Nc1ccccc1)c1cc2ccccc2oc1=O	FLuc modulator 21µM (no result: SMN2 splice enh)
CC(C)COc1ccc(C(=O)N2CCCCC2CCN2CCOCC2)cc1 (stereo not given)	none (no result: Rab9 prom act, NPC1 prom act, Luc counter, ELG1 genotox)
COc1ccc(/C=C(\C#N)c2nc3ccccc3n2C)c(OC)c1	FLuc modulator 24µM (no result: Rab9 prom act, NPC1 prom act, Luc counter, ELG1 genotox)
Cc1ccc(N(C(=O)c2cccc(C)c2)S(=O)(=O)c2ccc(Cl)cc2)cc1	none (no result: Rab9 prom act, NPC1 prom act, Luc counter, ELG1 genotox)
CSCc1ccc(C(=O)N2CCCC(Nc3ccc4c(c3)OCCO4)C2)o1 (stereo not given)	FLuc modulator inconclusive (no result: SMN2 splice enh, Luc counter)
COc1ccc(/C=N\NC(=O)c2cc3c(ccc4ccccc43)o2)cc1O	FLuc modulator 12µM (no result: SMN2 splice enh, Luc counter)
Cc1cccc(NC(=O)CSc2cn(CC(=O)N3CCCCCC3)c3ccccc23)c1	none (no result: Rab9 prom act, NPC1 prom act, SMN2 splice enh, Luc counter, ELG1 genotox)
CC(C)c1ccc(/C=c2\sc3nc(-c4ccncc4)nn3c2=O)cc1	FLuc modulator 2.39µM
Cc1cc(Cl)c(S(=O)(=O)N/N=C/c2ccc3c(c2)OCO3)c(Cl)c1	FLuc modulator 15µM, SMN2 splice enh inconclusive
COc1ccc(/C=C2\Oc3cc(OCC(=O)N4CCC[C@H]4C(=O)O)ccc3C2=O)cc1OC	FLuc modulator 1.35µM (no result: SMN2 splice enh, Luc counter)
Cc1cc(/C=C2/C(=O)N(C)C(=S)N2C)c(C)n1C1CC1	Rab9 prom act 2µM, FLuc modulator 3µM, NPC1 prom act 2.8µM, SMN2 splice enh 13µM, ELG1 genotox 18µM
